Data: PubChem BioAssay AID720664 (National Center for Advancing Translational Sciences (NCATS), 2013)
Results filed as inconclusive are left out. A call without a number means that no potency is given here. Calls of active or inactive are those of the source. Calls follow the shape of the dose curve; as a rule, active = well fitted inhibition curve with a large enough effect; inconclusive = small, poorly fitted or top-dose-only effect; inactive = flat fitted curve, though single readings scatter.

Target: Galactokinase (Homo sapiens) (UniProt P51570)
Assay: qHTS for Inhibitors of Human Galactokinase (GALK): SAR round 3
Excerpt: Inherited deficiency of galactose-1-phosphate uridyltransferase (GALT) can result in a potentially lethal disorder called Classic Galactosemia (OMIM 230400). Several lines of evidence indicate that an elevated level of galactose-1-phosphate (gal-1-p), the product of galactokinase (GALK), is a major, if not sole, pathogenic mechanism in patients with classic galactosemia. Therefore, finding inhibitors of GALK is a potential novel therapy for this inherent metabolic disease and is the long term goal of this project. Active compounds observed in the qHTS GALK assay (AID: 1868) were cherry picked and re-screened for validation. GALK (provided by Kent Lai) was assayed using ATP and D-(+)-Galactose (Sigma-Aldrich cat# G0750) as substrates. Promega ADP-Glo technology was used to detect the ADP product formed after the kinase reaction. Kinase reactions with and without GALK were used as negative and positive controls together with Protein Tyrosine Phosphatase CD45 inhibitor (EMD Bioscience cat# 540215) which is shown to inhibit GALK activity. Decrease in activity corresponds to inhibition of the enzyme, the desired outcome for this assay. NIH Molecular Libraries Probe Production Network [MLPCN] NIH Chemical Genomics Center [NCGC] Grant: MH085689-01 PI Name: Kent Lai, University of Utah
Three uL/well of ATP-buffer solution (35 uM ATP, 20mM HEPES pH8.0, 5 mM MgCl2, 60 mM NaCl, 1 mM DTT, 0.01% BSA final concentration) was dispensed into 1536-well, assay plates (Greiner, solid white medium-binding plates) with Aurora Discovery BioRAPTR Flying Reagent Dispenser (FRD; Beckton-Dickenson). Compound and control solution (23 nL) was transferred to the assay plate using the Kalypsys 1536-pin tool apparatus. One uL/well GALK-galactose solution (5 nM GALK, 100 uM galactose, 20 mM HEPES pH8.0, 5 mM MgCl2, 60 mM NaCl, 1 mM DTT, 0.01% BSA final concentration) was then added using the FRD yielding a total kinase reaction volume of 4 uL/ well. After 1 hour of room temperature incubation, 4 uL Kinase-Glo Plus reagent was added for a final assay volume of 8 uL/well. Luminescence was detected with the ViewLux plate reader (Perkin Elmer, Waltham, MA) after 2 min incubation using a 1 sec exposure time and 2x binning.

Galactokinase (Homo sapiens), sequence (P51570 whole entry, looked up): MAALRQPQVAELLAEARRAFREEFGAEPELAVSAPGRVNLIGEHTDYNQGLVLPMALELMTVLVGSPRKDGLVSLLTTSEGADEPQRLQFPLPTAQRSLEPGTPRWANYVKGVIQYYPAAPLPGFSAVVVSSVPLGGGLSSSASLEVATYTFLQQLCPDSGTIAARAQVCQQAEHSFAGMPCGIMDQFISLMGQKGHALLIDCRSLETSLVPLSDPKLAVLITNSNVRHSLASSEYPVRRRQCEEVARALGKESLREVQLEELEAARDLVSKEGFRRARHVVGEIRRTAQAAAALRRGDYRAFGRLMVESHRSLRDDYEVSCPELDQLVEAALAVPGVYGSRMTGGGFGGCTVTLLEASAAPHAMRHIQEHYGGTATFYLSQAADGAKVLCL

SMILES | Potency
Cn1cc(Cl)c(C2N=C(Nc3nc4ccccc4o3)NC3=C2C(=O)CCC3)n1 (centres undefined) | 12.2 µM (active)
Cn1cc(Br)c(C2N=C(Nc3nc4ccccc4o3)NC3=C2C(=O)CCC3)n1 (centres undefined) | 9.68 µM (active)
CC(=O)Nc1ncc(S(=O)(=O)N2CCOCC2)s1 | inactive
Cc1ccc2nc(NC3=NC(c4[nH]ncc4Cl)C4=C(CCCC4=O)N3)oc2c1 (centres undefined) | inactive
CCCc1ccc(NC(=O)c2ccc3c(c2)NC(=O)CS3)cc1 | inactive
CC1=C(C(=O)Nc2nccs2)C(c2ccccc2Br)N=C(Nc2nc3ccccc3o2)N1 (centres undefined) | inactive
Cc1cccc2nc(NC3=NC(c4[nH]ncc4Cl)C4=C(CCCC4=O)N3)oc12 (centres undefined) | inactive
O=C1CCCC2=C1C(c1[nH]ncc1Cl)N=C(Nc1nc3ccc(F)cc3o1)N2 (centres undefined) | inactive
CC1=C(C(=O)Nc2nncs2)C(c2nn(C)cc2Cl)N=C(Nc2nc3ccccc3o2)N1 (centres undefined) | 17.2 µM (active)
